In ChEMBL document CHEMBL4888484, “Replenishing the malaria drug discovery pipeline: Screening and hit evaluation of the MMV Hit Generation Library 1 (HGL1) against asexual blood stage Plasmodium falciparum ,using a nano luciferase reporter read-out” (2022):
About 410 (8.5%) of roughly 4,800 compounds showed an effect of 50% or more. What follows is part of a selection rich in strong results, with near analogues and random picks from the rest.

System: Plasmodium falciparum
Assay: Confirmatory screen in NF54 pLDH assay, in single point, at 2uM, 72h
Assay type: functional, Erythrocyte
Details: timepoint 72 hour

Row | SMILES | % Inhibition
1 | Cc1ccc(C(=O)N2CC(C)CC(C)C2)cc1NCc1ncc[nH]1 (stereo not given) | 8%
2 | Cc1cncn1C1CCN(C(=O)C2(Cc3ccccc3)CC3CCC2C3)CC1 (stereo not given) | -1%
3 | Cc1ccc(NC(=N)NC2=N[C@@H](CC(=O)Nc3cccc(C(F)(F)F)c3)C(=O)N2)cc1 | -10%
4 | CCCC[C@H](CC)C(=O)Nc1c(C)cccc1CC | -8%
5 | N#Cc1cccc(-c2c[nH]c(CNc3nc4cc(C(F)(F)F)ccc4s3)n2)c1 | 7%
6 | COc1ccc(-c2nccn3cc(C(=O)NCCc4ccncc4)nc23)cc1 | 5%
7 | CCc1sc(N(C(=O)Cc2ccccc2)c2ccc(C)cc2C)nc1-c1ccc(Cl)cc1 | 12%
8 | COc1cc(CN(C)[C@H]2CCc3nnc(C4CCOCC4)n3CC2)cc(OC)c1 | 1%
9 | COc1cc(-c2nc3ncnn3c(N)c2C#N)cc(OC)c1OC | -17%
10 | Cc1nnc(-c2ccccc2NC(=O)CCC2CCC(C)O2)o1 (stereo not given) | -16%
11 | Cc1cccc2[nH]cc(CCNC(=O)N3CCC4CCC(C3)N4C)c12 (stereo not given) | 11%
12 | CC(C)(C)CC(=O)Nc1ccc2c(c1)C(N1CCCCC1)=Nc1ccccc1O2 | -4%
13 | Cc1nn(-c2nc3ccccc3[nH]2)c(O)c1Cc1ccccc1 | 17%
14 | Cc1cccc(C)c1NC(=O)c1cc(-c2cccc3ccccc23)[nH]n1 | 11%
15 | COc1ccccc1N(Cc1ccccc1)C1=NC(=[N+](Cc2ccccc2)c2ccccc2OC)c2ccccc21 | 67%
16 | O=C1OC2(c3ccccc31)C(c1ccccc1)CC(=O)N2Cc1ccccc1 (stereo not given) | -21%
17 | CC(=O)N1C(C(=O)O)Cc2c([nH]c3ccccc23)C1c1ccc2c(c1)OCO2 (stereo not given) | 5%
18 | Cn1n[n+](CCCCC(Cl)(Cl)Cl)c2ccccc21 | 52%
19 | Cc1ccc(-c2nc3ncccn3c2Nc2ccc3c(c2)OCCO3)o1 | -4%
20 | O=C(Nc1ccc(Cl)cc1)n1c(=S)oc2cc(Br)ccc21 | 2%
21 | Cc1cccc(C)c1OCC(C)NC(=O)N1CCCC(CS(C)(=O)=O)C1 (stereo not given) | -20%
22 | COc1ccc(C(=O)n2[nH]c(=O)c(CCO)c2C)cc1 | 5%
23 | O=C(CN1C(=O)C[C@H](Cc2ccc(F)cc2)C1=O)N1CCNC1=O | 9%
24 | Cc1cc(C(=O)NCc2nc3ccccc3s2)c(C)o1 | 7%
25 | CCN1CCN(c2nc3ncn(CC(=O)NCCCc4ccccc4)c(=O)c3s2)CC1 | -2%

Row | SMILES | % Inhibition
26 | Cc1cc(C)c(NC(=O)OCc2cccc3cccnc23)c(C)c1 | 80%
27 | Cc1cccc2sc(N3CCC[C@H](CNS(N)(=O)=O)C3)nc12 | 9%
28 | Cc1ccc(CNC2CCN(C)CC2)c(OCc2ccco2)c1 | 3%
29 | CC(C)(C)NC(=O)CNC(=O)c1cccc(F)c1 | -8%
30 | COc1ccnc(CN2CCC[C@H](c3nc(-c4ccccc4)c[nH]3)C2)c1OC | 82%
31 | COc1ccc(C2=NC3=S(N2c2ccccc2)N(C(C)=O)C(C(Cl)(Cl)Cl)N3c2ccccc2)cc1 (stereo not given) | 13%
32 | C(=C\c1cc(/C=C/c2ccccc2)n2nnnc2n1)/c1ccccc1 | 5%
33 | COc1ccc(N2CCN(C(=O)c3ccc(F)cc3)[C@@H](C)C2=O)cc1 | 11%
34 | Cc1ccc(NC(=O)c2c(Cl)cccc2Cl)c2c1CC(C)(C)O2 | -21%
35 | O=S1(=O)N=C(NC[C@@H](O)Cc2ccccc2)c2ccccc21 | 7%
36 | COc1ccc2nc(N3CN(Cc4ccccc4)CN(c4nc5ccc(OC)cc5s4)C3)sc2c1 | 1%
37 | CC1(C)OCc2cc(CNc3ccc4oc(=O)[nH]c4c3)ccc2O1 | 100%
38 | COc1cccc(S(=O)(=O)N2CCC(OCCOc3ccccc3)CC2)c1 | 7%
39 | COc1ccc(C(=O)N2CC[C@H](c3nc(C4CCOCC4)no3)C2)cc1OC | 11%
40 | Cc1ccc(C(=O)C[n+]2cc(-c3ccc(-c4ccccc4)cc3)n(C)c2N)cc1 | 4%
41 | C[C@]1(C(=O)O)Nc2ccccc2-c2nc(=O)c(-c3ccccc3)nn21 | 9%
42 | Cn1nc(C(=O)NC2CCCCC2)cc1C(=O)NC1CCCCC1 | 12%
43 | COc1ccc(CNC(=O)c2sc(Nc3ccc(C)cc3C)nc2C)c(OC)c1 | -2%
44 | O=C1c2[nH]nc(-c3cccs3)c2[C@@H](c2cccc(O)c2)N1c1nccs1 | 5%
45 | O=c1[nH]nc2c(N3CC[C@H](NCc4ccc(F)cc4)C3)nccn12 | 11%
46 | CCn1cc([C@H](CC(=O)N2CCN(Cc3ccc4c(c3)OCO4)CC2)c2cccc(OC)c2)c2ccccc21 | 2%
47 | CN(C)c1ccc(C2OCC3(CCC4(COC(c5ccc(N(C)C)cc5)OC4)O3)CO2)cc1 (stereo not given) | -5%
48 | CC(=O)Nc1cccc(NC(=O)[C@H]2CC[C@H](Cn3c(O)nc4ccccc4c3=O)CC2)c1 | 5%
49 | Cc1noc(OCCc2ccccc2)n1 | 11%
50 | O=C(Nc1cccc2cccnc12)c1cncc(Br)c1 | -8%

Row | SMILES | % Inhibition
51 | O=C(CN1CCN(Cc2ccccc2F)C1=O)NC1CCCCCCC1 | -2%
52 | C[C@H](OC1CCCCCC1)C(=O)Nc1nc(C(N)=O)cs1 | -11%
53 | CCn1cc(C(=O)Nc2n[nH]c3ccc(C(F)(F)F)cc23)cn1 | -4%
54 | O=C(CN1C(=O)COc2ccccc21)N1CCC[C@H](c2nc3ccccc3s2)C1 | -13%
55 | CCCN1C(=O)c2ccccc2N2C(=O)CC[C@@]12C(=O)Nc1ccccc1 | 97%
56 | CCn1nccc1CNc1ccc(F)cc1F | 2%
57 | Cc1cc(=O)[nH]c(-n2nc(C3CC3)cc2NC(=O)C(C)(C)Oc2ccc(Cl)cc2)n1 | 82%
58 | COc1ccc(C(=O)N2c3ncnn3C(c3ccccc3)CC2c2ccc(C)cc2)cc1OC (stereo not given) | 98%
59 | C[C@H](C(=O)Nc1ccc(F)cc1Cn1ccsc1=O)C1CC1 | -14%
60 | CS(=O)(=O)n1cnc2cc(F)c(F)cc21 | -8%
61 | COc1ccc(-n2ncc3c(NCCNC(=O)c4ccccc4Cl)nc(C)nc32)cc1 | -27%
62 | Cc1cccc(NC(=O)Nc2cc(F)c3[nH]c(=O)ccc3c2)c1 | -7%
63 | CCC(CC)(NCC(=O)NC1CC1)c1ccc(Cl)cc1 | -1%
64 | NC(=O)C1CCN(CCC(=O)N2CCc3cc4ccc3[C@@H]2c2cccc(c2)OCCCNC(=O)c2cc(ccc2O)O4)CC1 | 93%
65 | CN1CCC(n2ncc3[nH]c(-c4ccc(C(F)(F)F)cc4)nc32)CC1 | 99%
66 | CN1CCN(C2(CNc3ccnc4ccccc34)CCCC2)CC1 | 98%
67 | Cc1nc(C(=O)Nc2[nH]c(=O)ncc2F)c(-c2ccccc2)o1 | 70%
68 | c1cn(C[C@@H]2CCCN2c2nc(C3CCCC3)ns2)nn1 | -8%
69 | COc1cccc2c1OCC(=O)N([C@@H](C)c1ccccc1)C2 | -12%
70 | COc1ccc2c(c1)[n+](CC(=O)c1ccc(-c3ccc(Br)cc3)cc1)c(CO)n2C | 54%
71 | Cc1c(C)n(CC(O)CNC(C)c2ccccc2)c2c(Cl)cccc12 (stereo not given) | 73%
72 | CC(=O)NCC(=O)N(Cc1ccco1)C1(C(=O)NC2CCCCC2)CCCCC1 | 8%
73 | CN1c2cc(C(=O)N3CCN(c4ccccc4Cl)CC3)ccc2C(=O)N2CCCC[C@H]21 | 5%
74 | Nc1nc(Cc2ccccc2)c(Br)c(=O)[nH]1 | 5%
75 | Cc1ccc(C2C(C(=O)N3CCC(C)CC3)CCC(=O)N2C)cc1 (stereo not given) | -1%

Row | SMILES | % Inhibition
76 | Cc1cnc(CC[C@H]2CCCN2C(=O)CCCc2ccccc2)n1C | 10%
77 | COc1ccc2[nH]c3c(c2c1)CC(C(=O)O)NC3c1ccc(OC)c(CN2CCN(c3ccccc3F)CC2)c1 (stereo not given) | 72%
78 | Brc1ccc2c(c1)C1CCCCC1N2 (stereo not given) | 9%
79 | CCOC(=O)C1CCC(CN(Cc2ccc(OC)cc2)S(=O)(=O)c2cc(C(=O)Nc3ccc(OCC)cc3)ccc2F)CC1 (stereo not given) | 6%
80 | O=C(Nc1ccc(N2CCCCCC2)cc1C(=O)O)c1ccc(Cl)cc1 | 9%
81 | Cn1ccc(C2=Nc3ccccc3NC(=O)C2)n1 | -4%
82 | Cc1nn(Cc2cccc(F)c2)c(C)c1NC(=O)c1cccc(COc2ccc(Br)cc2)c1 | 16%
83 | O=C1C2C(Cc3ccccc3)NC3(C(=O)Nc4ccccc43)C2C(=O)N1c1cccc(C(F)(F)F)c1 (stereo not given) | 6%
84 | O=C(NS(=O)(=O)C1CCOCC1)c1csc(-c2ccco2)n1 | -10%
85 | Cc1ccc(C(=O)N2CCCC23CCC3)nn1 | -9%
86 | CC(C)(C)[C@H]1CCc2c(sc(NC(=O)C3(F)C(F)(F)C(F)(F)C(F)(F)C(F)(F)C3(F)F)c2C#N)C1 | 51%
87 | Cc1c(NC(=O)c2ccccc2-c2ccccc2)ccc(N2CCCC2=O)c1NC(=O)c1ccccc1-c1ccccc1 | -15%
88 | O=C(Nc1cccc(Cl)c1)Nc1cccc(-c2cnc3n2CCC3)c1 | 75%
89 | O=C(NCc1cccc(F)c1)[C@H]1CCCN(c2nc3ccccc3n(Cc3ccccc3)c2=O)C1 | 5%
90 | COc1ccc(-c2noc(Cn3c(=O)c4ccccc4n(CC(=O)NCCc4ccc(OC)c(OC)c4)c3=O)n2)cc1 | 6%
91 | O=c1cc(N2CCN(C3CCCC3)CC2)cnn1Cc1ccccc1 | -19%
92 | O=S1(=O)CCC(NCCC2CCCO2)c2cc(F)c(F)cc21 (stereo not given) | -1%
93 | Cc1cnn(CCCNC(=O)c2ccc3[nH]c4c(c3c2)CCCC4)c1 | 5%
94 | O=C(Nc1ccc(NC2CCOCC2)cc1)c1cc(F)c(O)c(F)c1 | -10%
95 | CC(C)C(=O)N1N=C(C(C)C)C[C@]1(O)C(F)(F)F | 13%
96 | CNc1nccc(OCc2ccccc2)n1 | 9%
97 | N#CC1CCC(Nc2cnn(-c3ccncc3)c2)CC1 (stereo not given) | 11%
98 | COc1ccc2c(c1)CN(Cc1ccccc1Cl)CC[C@H]1COC(=O)N21 | -1%
99 | COc1ccc(NC(=O)[C@@H](C)C2CCOCC2)cc1 | -5%
100 | CC1CCCC(C)C12NC(=O)N(CN1CCN(CCOc3ccccc3Cl)CC1)C2=O (stereo not given) | 5%
